Experimental data: publication PMC10668032, “Altered binding affinity of SIX1-Q177R correlates with enhanced WNT5A and WNT pathway effector expression in Wilms tumor”
Over roughly 33,000 sequences, “e-score” has its median near -0.053; the highest 2% begin near 0.38. The entries come from a sample that favours the highest values as a whole.

Target: T1, SIX1 homeodomain (reference allele) (human, UniProt Q15475 108-198)
T1 sequence: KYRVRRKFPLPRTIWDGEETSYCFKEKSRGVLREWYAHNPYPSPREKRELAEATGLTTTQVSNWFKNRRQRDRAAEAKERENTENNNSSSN
Assay: universal protein binding microarray; Universal all-10-mer PBM (8x60K, AMADID 030236), 300 nM GST-tagged protein, Alexa Fluor 488 anti-GST; buffer, salt, pH and temperature not stated (as in Berger); high values mean tight binding
Settings: protein: ivt; tags: N-terminal GST; dsDNA, one strand shown
Procedure, shortened: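 GST-tagged homeodomains were made by in vitro transcription/translation and quantified by anti-GST western blot against a recombinant GST standard curve. They were applied in duplicate at 300 nM final concentration to universal 'all 10-mer' protein binding microarrays (8×60K format). Binding was quantified as 8-mer E-scores with the Universal PBM Analysis Suite.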

Row | Sequence | binding signal [E-score]
1 | GGATTATA | 0.362 ± 0.0571
2 | GCCCCTCC | 0.158 ± 0.185
3 | GATCTATA | 0.298 ± 0.0183
4 | GCAGTATA | 0.205 ± 0.0152
5 | GATCAGCC | 0.293 ± 0.0341
6 | GATATAGC | 0.368 ± 0.0388
7 | CCCGTATA | 0.29 ± 0.023
8 | ACGATCAC | 0.177 ± 0.0336
9 | AGATATCC | 0.442 ± 0.0272
10 | ATCGGTTG | 0.238 ± 0.008
11 | ATCGATCG | 0.256 ± 0.037
12 | AGGATAGC | 0.229 ± 0.0872
13 | ATAGTACG | 0.209 ± 0.0147
14 | CGTATAGC | 0.185 ± 0.0242
15 | ATAGTGCA | 0.163 ± 0.0274
16 | CAGGATCA | 0.386 ± 0.00253
17 | ATCCCAGC | 0.221 ± 0.0257
18 | CCGGACAC | 0.192 ± 0.0231
19 | ATACTGGG | 0.225 ± 0.0379
20 | CCTATACG | 0.153 ± 0.0436
21 | AGATATAC | 0.38 ± 0.0393
22 | ATATGGCG | 0.223 ± 0.0647

Row | Sequence | binding signal [E-score]
23 | ATCAACAA | 0.222 ± 0.0259
24 | ATCCCCAT | 0.295 ± 0.0355
25 | AAGAGATA | 0.235 ± 0.141
26 | ATCCGCTA | 0.243 ± 0.0351
27 | ATGCAATA | 0.192 ± 0.0352
28 | CGATACAC | 0.418 ± 0.0108
29 | CAGTATGA | 0.151 ± 0.0873
30 | ATATAGCG | 0.164 ± 0.0414
31 | ATCAATGC | 0.163 ± 0.0171
32 | ATAGCTAC | 0.163 ± 0.0342
33 | GATACCAC | 0.462 ± 0.0103
34 | TCACCTGA | 0.165 ± 0.00229
35 | AGGGGATC | 0.426 ± 0.0173
36 | CAGCGATA | 0.359 ± 0.0421
37 | GTGGGATA | 0.348 ± 0.0178
38 | ATACAGGA | 0.228 ± 0.0565
39 | ATATCAAC | 0.418 ± 0.0449
40 | ATGTGAGA | 0.165 ± 0.0625
41 | ATAAATAT | 0.168 ± 0.1
42 | ACCCGGAT | 0.411 ± 0.0469
43 | ACCCCCCG | 0.168 ± 0.0136
44 | CAGTATAC | 0.295 ± 0.0256

Row | Sequence | binding signal [E-score]
45 | ATACCCGG | 0.407 ± 0.0266
46 | TACACTGA | 0.178 ± 0.0145
47 | ATATCTGA | 0.356 ± 0.0383
48 | AGGATCCT | 0.385 ± 0.0102
49 | GATCCGCC | 0.427 ± 0.0138
50 | AGAGTGAG | 0.172 ± 0.0561
51 | AATGTATA | 0.259 ± 0.0211
52 | CTATACGA | 0.1804 ± 0.000898
53 | CGGTATCA | 0.4855 ± 0.000332
54 | AGGTATGA | 0.242 ± 0.0289
55 | GCGTATTA | 0.161 ± 0.0688
56 | ATACCTAC | 0.385 ± 0.0317
57 | ATACAGTC | 0.163 ± 0.00378
58 | GACGATCC | 0.387 ± 0.0391
59 | GTTGGATA | 0.295 ± 0.00342
60 | CGGTGTCC | 0.352 ± 0.0179
61 | CCCGTGTC | 0.255 ± 0.0128
62 | AAATACGG | 0.19 ± 0.0109
63 | GTATTAGA | 0.237 ± 0.0563
64 | GTGTTATA | 0.219 ± 0.0623
65 | GTATATCA | 0.429 ± 0.0166
66 | GTAGGATA | 0.355 ± 0.00663

Row | Sequence | binding signal [E-score]
67 | AAGCGTAT | 0.231 ± 0.0511
68 | GATACTAA | 0.362 ± 0.0288
69 | CATGATCC | 0.394 ± 0.00778
70 | CGATCCCC | 0.437 ± 0.041
71 | ATATCTCG | 0.378 ± 0.0423
72 | AACGTATC | 0.385 ± 0.067
73 | TACATGTA | 0.176 ± 0.041
74 | AGACGATC | 0.285 ± 0.0103
75 | TATCGTGA | 0.279 ± 0.00354
76 | CATCATAC | 0.151 ± 0.0343
77 | CGTATAGA | 0.28 ± 0.00298
78 | ATTGGATC | 0.365 ± 0.0365
79 | CTTACACC | 0.203 ± 0.0268
80 | GGATTAGA | 0.165 ± 0.00327
81 | ATATCTCA | 0.391 ± 0.0526
82 | AATATTCC | 0.251 ± 0.0499
83 | TATATGGA | 0.207 ± 0.0193
84 | ATCAGTAC | 0.2244 ± 0.00203
85 | CCCCTTCC | 0.164 ± 0.0967
86 | GCAGATCA | 0.369 ± 0.0161
